The nature of assay [1]: antimalarial activity against Dd2 strain (AID 2302;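 active means growth inhibition above 50% at the single 2 µM test dose, taken to imply half-maximal potency below 2 µM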;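 further: 0% = DMSO untreated growth and 100% = chloroquine plus artemisinin killed control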). To be noted: P. falciparum Dd2 in RBCs, LDH growth readout, 72 h; at 2 µM; stronger effect = higher value.
A short description of assay [2]: HepG2 cytotoxicity, primary screen, cytotoxicity control for P. falciparum antimalarial project, cell-based, ATP luminescence (AID 2303;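 active means inhibition above 50%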;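 further: 0% = DMSO wells and 100% = digitonin-killed cells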). To be noted: HepG2 viability, 24-48 h, at 10 µM, stronger effect = higher value.
The target in assay [3] is L-lactate dehydrogenase (Plasmodium falciparum (isolate CDC / Honduras)) (UniProt Q27743). Description: PfLDH activity inhibition – cell lysate, 3D7 strain, counter-screen for P. falciparum growth inhibition project (AID 2304).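 Further: 0% = vehicle and 100% = reference inhibitor.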 To be noted: P. falciparum 3D7 crude extract, LDH APAD/NBT absorbance; at 2 µM; stronger effect = higher value. (In general: A counterscreen serves to expose hits that act by an unwanted route or on another target.)
Sequence of L-lactate dehydrogenase (Plasmodium falciparum (isolate CDC / Honduras)) (Q27743 whole entry, looked up): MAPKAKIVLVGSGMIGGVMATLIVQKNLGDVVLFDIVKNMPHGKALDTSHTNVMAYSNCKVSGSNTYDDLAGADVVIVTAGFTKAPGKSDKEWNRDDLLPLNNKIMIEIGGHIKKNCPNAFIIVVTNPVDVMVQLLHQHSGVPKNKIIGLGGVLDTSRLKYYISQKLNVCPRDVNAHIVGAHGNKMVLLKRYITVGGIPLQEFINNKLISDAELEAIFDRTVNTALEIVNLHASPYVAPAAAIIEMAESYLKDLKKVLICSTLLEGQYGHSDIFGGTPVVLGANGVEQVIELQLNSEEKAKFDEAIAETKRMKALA

The nature of assay [4]: inhibition of 3D7 malaria parasite growth – strain 3D7 (AID 2306).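 Further: 0% = DMSO wells and 100% = chloroquine plus artemisinin control wells.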 The following applies: P. falciparum 3D7 erythrocytic growth, LDH absorbance, 72 h; at 2 µM; stronger effect = higher value.
Assay [5] deals with Calcium-dependent protein kinase 1 (Plasmodium falciparum (isolate 3D7)) (UniProt P62344). Description: PfCDPK1 kinase inhibitors, biochemical, TCAMS library (AID 1159585; cut-off not given, nearly all actives have IC50 up to about 0.98 µM;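 further: inhibitors leave more ATP so luminescence rises with inhibition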). To be noted: recombinant PfCDPK1, Kinase-Glo ATP depletion luminescence.
Sequence of Calcium-dependent protein kinase 1 (Plasmodium falciparum (isolate 3D7)) (P62344 whole entry, looked up): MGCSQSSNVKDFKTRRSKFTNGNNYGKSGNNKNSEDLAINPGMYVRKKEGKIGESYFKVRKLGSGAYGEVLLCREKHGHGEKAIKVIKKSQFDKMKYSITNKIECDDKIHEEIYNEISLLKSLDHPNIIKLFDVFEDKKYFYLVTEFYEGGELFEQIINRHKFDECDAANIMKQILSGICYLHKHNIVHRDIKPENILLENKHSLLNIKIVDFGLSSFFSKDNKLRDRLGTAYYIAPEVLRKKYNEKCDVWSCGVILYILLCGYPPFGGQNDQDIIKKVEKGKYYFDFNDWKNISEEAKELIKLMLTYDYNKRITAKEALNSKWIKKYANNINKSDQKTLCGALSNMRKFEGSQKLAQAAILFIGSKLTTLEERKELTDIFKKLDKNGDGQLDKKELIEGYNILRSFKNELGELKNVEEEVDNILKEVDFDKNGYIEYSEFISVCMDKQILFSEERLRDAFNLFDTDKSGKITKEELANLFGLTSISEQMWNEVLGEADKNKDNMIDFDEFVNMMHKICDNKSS
The target in assay [6] is Plasmodium falciparum protein kinase 6 (PK6, PF3D7_1337100) (UniProt Q8IDW1). Description: PfPK6 kinase inhibitors, biochemical, TCAMS library (AID 1159586). To be noted: recombinant PfPK6, Kinase-Glo ATP depletion luminescence.
Sequence of Plasmodium falciparum protein kinase 6 (PK6, PF3D7_1337100) (Q8IDW1 1-305): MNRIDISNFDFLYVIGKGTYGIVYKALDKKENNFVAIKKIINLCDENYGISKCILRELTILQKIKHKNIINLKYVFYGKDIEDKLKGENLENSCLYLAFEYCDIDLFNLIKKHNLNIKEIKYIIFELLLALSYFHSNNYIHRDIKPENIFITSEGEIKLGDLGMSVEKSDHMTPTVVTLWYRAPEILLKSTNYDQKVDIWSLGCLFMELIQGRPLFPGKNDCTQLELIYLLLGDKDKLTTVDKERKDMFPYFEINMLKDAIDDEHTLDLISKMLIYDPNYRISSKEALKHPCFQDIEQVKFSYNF
Assay [7] addresses Protein kinase 7 (PK7), Plasmodium falciparum 3D7 (PF3D7_0213400) (UniProt Q7YTF7). Nature of the assay: inhibition of Plasmodium PK7 catalytic activity – biochemical, TCAMS antimalarial set, Kinase-Glo luminescence (AID 1159587). To be noted: recombinant PfPK7, Kinase-Glo ATP depletion luminescence. A general note: Kinase-Glo measures the ATP left after a reaction by luminescence.

Assay [8] has as its target Calcium-dependent protein kinase 4 (Plasmodium falciparum (isolate 3D7)) (UniProt Q8IBS5). Nature of the assay: PfCDPK4 kinase inhibitors, biochemical, TCAMS library (AID 1159588; cut-off not given, nearly all actives have IC50 up to about 0.91 µM). The following applies: recombinant PfCDPK4, Kinase-Glo ATP depletion luminescence.

Each structure is given as a SMILES string. Unmarked numbers belong to inactive results. For part of these data: Results with a measured potency or affinity are listed apart. Calls of active or inactive are those of the source. Unless noted, how the calls were made is not given here.

18 compounds from PubChem BioAssay can be followed below.

Sequence of Calcium-dependent protein kinase 4 (Plasmodium falciparum (isolate 3D7)) (Q8IBS5 whole entry, looked up): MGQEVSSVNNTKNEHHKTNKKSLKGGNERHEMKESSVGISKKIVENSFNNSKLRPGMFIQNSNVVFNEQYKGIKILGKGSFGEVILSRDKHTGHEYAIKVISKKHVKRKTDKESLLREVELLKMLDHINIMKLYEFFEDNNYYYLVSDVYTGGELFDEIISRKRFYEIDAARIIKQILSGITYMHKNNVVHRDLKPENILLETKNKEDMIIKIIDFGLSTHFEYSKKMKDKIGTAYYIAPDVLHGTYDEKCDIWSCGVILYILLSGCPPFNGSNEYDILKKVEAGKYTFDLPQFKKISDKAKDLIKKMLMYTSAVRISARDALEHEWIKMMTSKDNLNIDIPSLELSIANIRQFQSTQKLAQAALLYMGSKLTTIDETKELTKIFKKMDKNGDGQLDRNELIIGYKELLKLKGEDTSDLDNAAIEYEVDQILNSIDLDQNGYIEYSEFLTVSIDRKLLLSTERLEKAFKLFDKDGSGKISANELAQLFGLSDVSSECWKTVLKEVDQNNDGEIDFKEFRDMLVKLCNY
Sequence of Protein kinase 7 (PK7), Plasmodium falciparum 3D7 (PF3D7_0213400) (Q7YTF7 1-343): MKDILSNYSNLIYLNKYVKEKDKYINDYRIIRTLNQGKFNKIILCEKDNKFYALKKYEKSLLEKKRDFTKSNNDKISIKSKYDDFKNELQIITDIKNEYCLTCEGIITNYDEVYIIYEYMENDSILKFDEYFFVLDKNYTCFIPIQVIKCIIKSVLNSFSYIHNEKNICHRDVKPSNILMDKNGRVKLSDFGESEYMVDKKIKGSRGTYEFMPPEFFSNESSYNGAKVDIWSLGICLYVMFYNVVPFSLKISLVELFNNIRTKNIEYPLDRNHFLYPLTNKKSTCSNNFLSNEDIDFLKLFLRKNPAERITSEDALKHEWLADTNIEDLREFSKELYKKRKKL

One may read the inhibition as the change of the read-out against control, counted positive when it falls. On to `CC1CCC2(CC1)N=C(N)N=C(N)N2OCc1ccc(Br)c2ccccc12` (centres undefined), for which the growth inhibition in assay [1] was 40%; in assay [4], 96% (active). For the same compound, the results for the inhibition in assay [2] and in assay [3] were 46% and -4%, respectively. In addition, the outcome in assay [5], in assay [6], in assay [7] and in assay [8] was inactive.
For `COCCN(CCOC)c1ncc(-c2ccsc2)c(-c2nc(C)c(C)s2)n1`, the values for the growth inhibition in assay [1] and in assay [4] were 63% (active) and 96% (active), respectively. The inhibition in assay [2] was 1%; in assay [3] it was 5%. The result in assay [5], in assay [6], in assay [7] and in assay [8] was inactive.
Turning to `COc1ccccc1C1CCN(C2CCC(NC(=O)/C=C/c3ccc(F)c(F)c3)CC2)CC1` (centres undefined), the growth inhibition in assay [1] is 9%; in assay [4] it was 94% (active). Also, the inhibition is 49% in assay [2] and 1% in assay [3]. In addition, the outcome in assay [5], in assay [6], in assay [7] and in assay [8] was inactive.
On to `C[C@@H](N)C#Cc1cc2c(Nc3ccc(OCc4cccc(F)c4)c(Cl)c3)ncnc2s1`, for which the growth inhibition in assay [1] is 23%; in assay [4] it was 89% (active). In addition, the inhibition in assay [2] is 17%; in assay [3], -5%. Besides, the result in assay [5], in assay [6], in assay [7] and in assay [8] was inactive.
With `Oc1cc2c(cc1CN1CCN(Cc3ccccc3F)CC1)CCC2`, the values for the growth inhibition in assay [1] and in assay [4] were 94% (active) and 98% (active), respectively. The inhibition in assay [2] is 2%; in assay [3] it was -3%. Further, the outcome in assay [5], in assay [6], in assay [7] and in assay [8] was inactive.
Consider `Oc1ccc(Cc2cc(Oc3c(I)cc(CCc4ncc[nH]4)cc3I)ccc2O)cc1`, for which the figures for the growth inhibition in assay [1] and in assay [4] were 32% and 101% (active), respectively. Also, the inhibition in assay [2] was 10%; in assay [3], -3%. For the same compound, the outcome in assay [5], in assay [6], in assay [7] and in assay [8] was inactive.
As for `O=C(Nc1ccccc1)N(Cc1cccc(-c2ccc(CNCCc3ccccc3)cc2)c1)C1CCN(Cc2ccccc2)CC1`, the growth inhibition in assay [1] is 95% (active); in assay [4] it was 101% (active). Besides, the results for the inhibition in assay [2] and in assay [3] were 100% (active) and 3%, respectively. Besides, the result in assay [5], in assay [6], in assay [7] and in assay [8] was inactive.
As to `O=C(CCc1cccnc1)Nc1cccc(-c2ccc(-c3nc4ccc(C(F)(F)F)cc4[nH]3)cc2)c1`, the growth inhibition is -5% in assay [1] and 93% (active) in assay [4]. Moreover, the inhibition in assay [2] is 38%; in assay [3], 3%. For the same compound, the outcome in assay [5], in assay [6], in assay [7] and in assay [8] was inactive.
Regarding `O=C(NC1CCN(Cc2ccccc2)CC1)c1cccc(-c2cc3cc(Cl)c(Cl)cc3[nH]2)c1`, the growth inhibition was 86% (active) in assay [1] and 100% (active) in assay [4]. Also, the inhibition was 15% in assay [2] and -6% in assay [3]. The result in assay [5], in assay [6], in assay [7] and in assay [8] was inactive.
With `CSc1ccc(CN2CCC(CNC(=O)c3cc(-c4ccccc4F)cs3)C2)cc1` (centres undefined), the growth inhibition in assay [1] is 13%; in assay [4], 90% (active). Moreover, the inhibition was 32% in assay [2] and 2% in assay [3]. The result in assay [5], in assay [6], in assay [7] and in assay [8] was inactive.
`O=c1cc(NCCCNCc2ccccc2-c2ccccc2)[nH]c2ccccc12`: the figures for the growth inhibition in assay [1] and in assay [4] were 46% and 88% (active), respectively. Moreover, the inhibition is 0% in assay [2] and -1% in assay [3]. Moreover, the result in assay [5], in assay [6], in assay [7] and in assay [8] was inactive.
On to `CC(=O)Nc1ccc(C(=O)Nc2ccc(-c3csc(-c4nc5ccccc5[nH]4)c3)cc2)cn1`, for which the growth inhibition in assay [1] is -2%; in assay [4], 93% (active). For the same compound, the inhibition is 11% in assay [2] and -3% in assay [3]. The result in assay [5], in assay [6], in assay [7] and in assay [8] was inactive.
For the compound `COc1ccc2nccc([C@@H](O)CNCCCN(C)CCOc3cc(F)cc(F)c3)c2c1`, the growth inhibition in assay [1] was 58% (active); in assay [4] it was 99% (active). For the same compound, the inhibition in assay [2] was 11%; in assay [3], -1%. Also, the result in assay [5], in assay [6], in assay [7] and in assay [8] was inactive.
In the case of `O=C(Nc1cccc(-c2nn3ccccc3c2-c2ccnc(Nc3cccc(C(F)(F)F)c3)n2)c1)c1c(F)cccc1F`, the values for the growth inhibition in assay [1] and in assay [4] were 91% (active) and 97% (active), respectively. For the same compound, the inhibition is 43% in assay [2] and -2% in assay [3]. Also, the outcome in assay [5], in assay [6], in assay [7] and in assay [8] was inactive.
Turning to `NC(=O)c1cccc(Nc2nccc(Nc3ccc(Oc4cccc5ccccc45)cc3)n2)c1`, the growth inhibition is 22% in assay [1] and 94% (active) in assay [4]. Besides, the inhibition was -10% in assay [2] and 3% in assay [3]. The result in assay [5], in assay [6], in assay [7] and in assay [8] was inactive.
In the case of `Cc1ccc(Oc2c(-c3ccccc3CN3CCCC3CN(C)C)cnn(C)c2=O)cn1` (centres undefined), the results for the growth inhibition in assay [1] and in assay [4] were 9% and 88% (active), respectively. Moreover, the inhibition was -1% in assay [2] and -4% in assay [3]. Moreover, the result in assay [5], in assay [6], in assay [7] and in assay [8] was inactive.
Take `Cc1cc2c(cc1C(F)(F)F)N(C(=O)Nc1cccc(C(=O)NC3CCN(Cc4ccccc4)CC3)c1)CC2`: the growth inhibition is -5% in assay [1] and 91% (active) in assay [4]. The inhibition was 19% in assay [2] and -2% in assay [3]. The result in assay [5], in assay [6], in assay [7] and in assay [8] was inactive.
Consider `Cc1cccc2[nH]c(-c3cccc(-c4cccc(NC(=O)c5cccnc5Cl)c4)c3)nc12`, for which the growth inhibition in assay [1] is 32%; in assay [4], 97% (active). Besides, the values for the inhibition in assay [2] and in assay [3] were -1% and 0%, respectively. Also, the outcome in assay [5], in assay [6], in assay [7] and in assay [8] was inactive.
